D2 ag-1 – Beta-Arrestin HTS for Positive Allosteric Modulators of the Human D2 Dopamine Receptor: Agonists; activation, % (concentration not given with the values); D(2) dopamine receptor (Homo sapiens), P14416; 360,000 tested, 0.084% active; DiscoveRx PathHunter D2 beta-arrestin, luminescence, 90 min; 100% = 57 uM dopamine signal; in the data active = activation above about 40%; inconclusive = between about 15% and that limit
Target sequence (P14416 whole entry, looked up): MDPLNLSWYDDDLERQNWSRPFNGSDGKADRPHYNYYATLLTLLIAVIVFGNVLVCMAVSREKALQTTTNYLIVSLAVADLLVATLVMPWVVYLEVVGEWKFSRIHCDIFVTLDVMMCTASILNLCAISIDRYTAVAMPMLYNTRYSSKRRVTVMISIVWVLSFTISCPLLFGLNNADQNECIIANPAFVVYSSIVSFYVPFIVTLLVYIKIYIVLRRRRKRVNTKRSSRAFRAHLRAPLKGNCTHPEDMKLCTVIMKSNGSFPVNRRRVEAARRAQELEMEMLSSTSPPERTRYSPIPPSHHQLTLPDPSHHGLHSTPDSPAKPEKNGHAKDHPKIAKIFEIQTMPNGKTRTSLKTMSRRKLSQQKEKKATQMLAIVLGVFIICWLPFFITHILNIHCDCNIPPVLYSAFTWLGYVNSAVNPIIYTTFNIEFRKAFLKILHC
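Agonist mode: compounds alone added to overnight-plated D2 PathHunter cells for 90 min at 37 C, with 57 uM final dopamine (EC100) defining full response. Beta-arrestin recruitment detected by chemiluminescent reagent, read after 1 h at ambient temperature.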
D2 PAM-1 – Beta-Arrestin HTS for Positive Allosteric Modulators of the Human D2 Dopamine Receptor: Potentiators; D(2) dopamine receptor (Homo sapiens), P14416; DiscoveRx D2 beta-arrestin cells, luminescence, 90 min; 100% = 57 uM dopamine signal; potentiation, % (no concentration beside the values); 360,000 tested, 0.23% active; AID 624464, 2012; in the data active = potentiation above about 50%; inconclusive = mostly about 30% to 49%
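PathHunter beta-arrestin assay in DiscoveRx D2 cells. Compounds were added with an EC20 of dopamine (50 nM final) for 90 min at 37 deg C. Luminescence was read 1 h after detection reagent, with 57 uM dopamine as the EC100 control.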
D2 ag-2 – HTS Assay for Allosteric Agonists of the Human D2 Dopamine Receptor: Primary Screen for Agonists | D(2) dopamine receptor (Homo sapiens), P14416 | HEK293 T-REx D2 cells, calcium flux agonist mode | activation, % at 2 µM | 340,000 tested, 0.53% active;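 active = activation over 3 SD above normal in the single-dose calcium agonist read, cut at about 30% in these data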
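Agonism is scored from calcium flux in a force-coupled, inducible HEK293 cell line expressing D2, read kinetically for 180 s after compound addition against dopamine controls.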
D2 antag – HTS Assay for Allosteric Antagonists of the Human D2 Dopamine Receptor: Primary Screen for Antagonists; inhibition, % at 10 µM; D(2) dopamine receptor (Homo sapiens), P14416; AID 485344, 2010; HEK293 TREx D2 cells, calcium flux, dopamine EC80; 340,000 tested, 2% active; in the data active = inhibition above about 30%; inactive = below that, where a call was filed
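Tetracycline-induced HEK293 T-REx cells expressing D2 force-coupled to calcium signalling were dye-loaded, exposed to compound for 180 s, then challenged with an EC80 of dopamine; calcium flux was followed kinetically for a further 180 s.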
D2 PAM-2 – HTS Assay for Positive Allosteric Modulators of the Human D2 Dopamine Receptor: Primary Screen for Potentiators. D(2) dopamine receptor (Homo sapiens), P14416. HEK293 T-REx D2, calcium flux, EC20 dopamine potentiation. potentiation, % at 10 µM. 340,000 tested, 0.34% active;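 active = potentiation over 3 SD above the plate norm, cut at about 30% in these data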
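Calcium flux readout, no-wash dye, 1 read/s. Inducible HEK293 Trex D2 line, overnight 30 C. Compound alone 180 s (agonist flags), then EC20 dopamine, another 180 s to score potentiation.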
D3 arrestin ag – qHTS of D3 Dopamine Receptor Agonist: D3 Dopamine Receptor B-arrestin Agonist Confirmatory Assay | Potency, µM (top dose mostly 76.9 µM), most hits filed as activators | shares compounds with D2 ag-2 | DiscoveRx D3 beta-arrestin cells, luminescence, 90 min | AID 720506, 2013 | 2,300 tested, 4% active; note: nearly all actives have a fitted effect of over 70% in size
D2 ag-3 – qHTS of D3 Dopamine Receptor Agonist: D2 Dopamine Receptor B-arrestin Agonist Counterscreen. shares compounds with D2 ag-2. DiscoveRx PathHunter D2 beta-arrestin, luminescence, 90 min; response scale: percent relative to full dopamine signal. Potency, µM (top dose mostly 76.9 µM), actives largely listed as activators. 2,300 tested, 5.9% active; note: nearly all actives have a fitted effect of over 70% in size
Of the large screens only hits and unclear results are named; the others gave an inactive call (follow-up assays come after a bar, where shown). A selection: hits, their analogues and other compounds. The true share with any hit is near 2.4%. Unless noted, calls come from the whole dose curve; as a rule, active = well fitted activation curve with a large enough effect; inconclusive = small, poorly fitted or top-dose-only effect; inactive = flat fitted curve, though single readings scatter.

CC(OC(=O)CNC(=O)c1ccc(Br)cc1)C(=O)NC1CCCCC1C (stereo unspecified)	none | D3 arrestin ag inactive | D2 ag-3 inactive
CC(=O)NCC1CCCN(Cc2cn(-c3ccccc3)nc2-c2ccc3c(c2)OCO3)C1 (stereo unspecified)	none
O=C(CCCOc1ccccc1)N1CCN(C(=O)c2ccco2)CC1	none
Cc1ccccc1CN1CCN(C(C)C(=O)NNC(=O)c2ccc(F)cc2)CC1 (stereo unspecified)	D2 ag-2 58 | D3 arrestin ag inactive | D2 ag-3 inactive
C#CCn1c2ccccc2c2nc3ccccc3nc21	none
CCC(C)(C)NC(=O)Cn1c(=O)ccc2cc(S(=O)(=O)N3CCC(C)CC3)ccc21	none (no result: D2 ag-1, D2 PAM-1, D2 antag)
CCOC(=O)c1ccc(NC(=O)CC2C(=O)N(c3ccc(F)cc3)C(=O)N2Cc2cccnc2)cc1 (stereo unspecified)	none (no result: D2 ag-1, D2 PAM-1, D2 antag)
Cn1c(C(=O)NCCCN2CCN(c3ccccc3F)CC2)cc2c(=O)[nH]c3ccccc3c21	D2 ag-1 inconclusive, D2 ag-2 71.3, D2 antag 104.6 | D3 arrestin ag inactive | D2 ag-3 inactive
O=C(CCNS(=O)(=O)c1ccccc1)NCCCSc1ccccc1	none
CC(=O)c1ccc(OC(=O)C2CSC3(C)CCC(=O)N23)cc1 (stereo unspecified)	none (no result: D2 ag-2, D2 antag, D2 PAM-2) | D3 arrestin ag inactive | D2 ag-3 inactive
Cc1ccc(NC(=O)c2oc3ccc(S(=O)(=O)N4CCC5(CC4)OCCO5)cc3c2C)c(C)c1	none (no result: D2 ag-1, D2 PAM-1, D2 antag, D2 PAM-2)
O=C(c1ccco1)N1CCN(Cc2cccc(F)c2)CC1	D2 ag-1 59.5, D2 ag-2 87.6, D2 antag 84.3 | D3 arrestin ag inconclusive | D2 ag-3 20µM
CC(C)N(Cc1nc(-c2ccccc2)no1)C(=O)c1ccc(Cl)cc1	D2 ag-2 51 | D3 arrestin ag inactive | D2 ag-3 inactive
OC(COCC1COc2ccccc2O1)CN1CCN(c2ccccc2F)CC1 (stereo unspecified)	D2 ag-2 59.5, D2 antag 83.6 | D3 arrestin ag inconclusive | D2 ag-3 inconclusive
CCOC(=O)N1CCN(Cc2ccc(OCC(O)CN3CCCCC3)cc2)CC1 (stereo unspecified)	D2 ag-1 inconclusive, D2 ag-2 62.9, D2 antag 50.9 | D3 arrestin ag inactive | D2 ag-3 inconclusive
Cc1cc(=O)oc2cc(OCCSCCN3CCCC3)ccc12	none
CCN(C(=O)c1nn(-c2ccc(OC)cc2)c(=O)c2c1c1ccccc1n2C)c1ccc(OC)cc1	none
CCCCCOc1ccc(Br)cc1/C(C)=N/NC1=NCCN1	none
CC(C)c1ccc(NC(=O)C2CCCN(S(=O)(=O)c3cccc4cccnc34)C2)cc1 (stereo unspecified)	none (no result: D2 ag-1, D2 PAM-1, D2 antag)
Cc1ccc(NC(=O)NCc2c(-n3cccc3)sc3c2CCCC3)c(Cl)c1	none (no result: D2 ag-1, D2 PAM-1, D2 antag)
COc1ccc(NC(=O)c2ccc(CN3CCN(c4ccccc4)CC3)cc2)cc1	D2 ag-1 inconclusive, D2 ag-2 86.4, D2 antag 82.4 | D3 arrestin ag inactive | D2 ag-3 14.1µM
COc1ccc(NC(=O)COC(=O)CNC(=O)c2cccs2)cc1Cl	none | D3 arrestin ag inactive | D2 ag-3 inactive

Source: PubChem (National Center for Advancing Translational Sciences (NCATS))
